According to PubChem BioAssay (NCATS):
Records with an inconclusive call do not appear. A number with no mark means an inactive call. The source made the active and inactive calls. Calls come from the whole dose curve; as a rule, active = well fitted cell-killing curve with a large enough effect; inconclusive = small, poorly fitted or top-dose-only effect; inactive = flat fitted curve, though single readings scatter.

Assay: Cell Viability - LYMP2-012 (AID 982);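 note: cellular ATP by luciferase luminescence where a drop means cytotoxicity; cells exposed to compound for one day before reading; nearly all actives have a fitted effect of over 55% in size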;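 for activity change, negative = cytotoxicity: 0% = DMSO only and full loss = 92 µM tetraoctylammonium bromide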
Conditions: LYMP2-012 lymphoblastoid cell viability qHTS; series mostly up to 92.2 µM; activity change, negative = cytotoxicity: at the top concentration
Potency is the fitted concentration of half-maximal effect.

Row | Structure (SMILES) | activity change, negative = cytotoxicity | Potency
1 | Cc1ncc([N+](=O)[O-])n1CCO | -4.26% | 
2 | NNC(=O)c1ccncc1 | -3.64% | 
3 | O=C(N[C@H](CO)[C@H](O)c1ccc([N+](=O)[O-])cc1)C(Cl)Cl | 7.31% | 
4 | Cc1noc(NS(=O)(=O)c2ccc(N)cc2)c1C | -2.87% | 
5 | NC(N)=NC(N)=NCCc1ccccc1 | -14.3% | 
6 | CC[C@H](C)C(=O)O[C@H]1C[C@@H](C)C=C2C=C[C@H](C)[C@H](CC[C@@H]3C[C@@H](O)CC(=O)O3)[C@H]21 | -21% | 
7 | Cc1ccnc2c1NC(=O)c1cccnc1N2C1CC1 | -9.2% | 
8 | O=C(O)c1cc(=O)[nH]c(=O)[nH]1 | -1.64% | 
9 | C[C@]12C=CC(=O)C=C1CC[C@@H]1[C@@H]2C(=O)C[C@@]2(C)[C@H]1CC[C@]2(O)C(=O)CO | -7.72% | 
10 | CCc1cc(C(N)=S)ccn1 | -6.35% | 
11 | Cc1nnc(NS(=O)(=O)c2ccc(N)cc2)s1 | -11.6% | 
12 | Cc1cc(NS(=O)(=O)c2ccc(N)cc2)no1 | 0.567% | 
13 | CC1=NN(c2ccccc2)C(=O)C1 | -17.7% | 
14 | CN(C)c1ccc(C(=C2C=CC(=[N+](C)C)C=C2)c2ccc(N(C)C)cc2)cc1 |  | 1000 nM (active)

Assay: Cell Viability - LYMP2-014 (AID 983);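 note: cells exposed to compound for 24 h at 37 °C; nearly all actives have a fitted effect of over 50% in size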;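 for activity change, negative = cytotoxicity: plate controls were DMSO only for no effect and 92 µM tetraoctylammonium bromide for full effect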
Conditions: LYMP2-014 lymphoblastoid cells, viability qHTS; series mostly up to 92.2 µM; activity change, negative = cytotoxicity: at the top concentration
Outline: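 2500 cells/well, 5 hr 37 C; cpd 24 hr 37 C, complete medium; CellTiter-Glo 30 min RT, luminescence; ATP loss = toxicity; AC50 via Hill eqn; tetraoctylammonium bromide positive control.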

Row | Structure (SMILES) | activity change, negative = cytotoxicity | Potency
15 | Cc1ncc([N+](=O)[O-])n1CCO | -1.49% | 
16 | NNC(=O)c1ccncc1 | -3.33% | 
17 | O=C(N[C@H](CO)[C@H](O)c1ccc([N+](=O)[O-])cc1)C(Cl)Cl | 2.6% | 
18 | Cc1noc(NS(=O)(=O)c2ccc(N)cc2)c1C | 0.607% | 
19 | NC(N)=NC(N)=NCCc1ccccc1 | -18.9% | 
20 | CC[C@H](C)C(=O)O[C@H]1C[C@@H](C)C=C2C=C[C@H](C)[C@H](CC[C@@H]3C[C@@H](O)CC(=O)O3)[C@H]21 | -24.8% | 
21 | Cc1ccnc2c1NC(=O)c1cccnc1N2C1CC1 | -4.53% | 
22 | O=C(O)c1cc(=O)[nH]c(=O)[nH]1 | -8.25% | 
23 | C[C@]12C=CC(=O)C=C1CC[C@@H]1[C@@H]2C(=O)C[C@@]2(C)[C@H]1CC[C@]2(O)C(=O)CO | -2.57% | 
24 | CCc1cc(C(N)=S)ccn1 | -7.8% | 
25 | Cc1nnc(NS(=O)(=O)c2ccc(N)cc2)s1 | -10.9% | 
26 | Cc1cc(NS(=O)(=O)c2ccc(N)cc2)no1 | -6.72% | 
27 | CC1=NN(c2ccccc2)C(=O)C1 | -2.32% | 
28 | CN(C)c1ccc(C(=C2C=CC(=[N+](C)C)C=C2)c2ccc(N(C)C)cc2)cc1 |  | 2000 nM (active)

Assay: Cell Viability - LYMP2-016 (AID 984);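 note: cells exposed to compound for 24 hours at 37 °C; nearly all actives have a fitted effect of over 55% in size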; for activity change, negative = cytotoxicity: % is set by controls: 0 for no effect and ±100 for the full control effect
Conditions: LYMP2-016 lymphoblastoid cell viability, qHTS; series mostly up to 92.2 µM; activity change, negative = cytotoxicity: at the top concentration
Outline: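 Cells were seeded at 2500 per well and rested 5 hr before a 24 hr compound exposure at 37 C. Viability was then gauged as cellular ATP by luciferase luminescence, with AC50 values fitted to the Hill equation.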

Row | Structure (SMILES) | activity change, negative = cytotoxicity | Potency
29 | Cc1ncc([N+](=O)[O-])n1CCO | -3.21% | 
30 | NNC(=O)c1ccncc1 | -4.54% | 
31 | O=C(N[C@H](CO)[C@H](O)c1ccc([N+](=O)[O-])cc1)C(Cl)Cl | -8.1% | 
32 | Cc1noc(NS(=O)(=O)c2ccc(N)cc2)c1C | -6.79% | 
33 | NC(N)=NC(N)=NCCc1ccccc1 | -20.6% | 
34 | CC[C@H](C)C(=O)O[C@H]1C[C@@H](C)C=C2C=C[C@H](C)[C@H](CC[C@@H]3C[C@@H](O)CC(=O)O3)[C@H]21 | -22.8% | 
35 | Cc1ccnc2c1NC(=O)c1cccnc1N2C1CC1 | -5.12% | 
36 | O=C(O)c1cc(=O)[nH]c(=O)[nH]1 | -8.52% | 
37 | C[C@]12C=CC(=O)C=C1CC[C@@H]1[C@@H]2C(=O)C[C@@]2(C)[C@H]1CC[C@]2(O)C(=O)CO | -3.78% | 
38 | CCc1cc(C(N)=S)ccn1 | -6.15% | 
39 | Cc1nnc(NS(=O)(=O)c2ccc(N)cc2)s1 | -11.5% | 
40 | Cc1cc(NS(=O)(=O)c2ccc(N)cc2)no1 | -8.38% | 
41 | CC1=NN(c2ccccc2)C(=O)C1 | -9.5% | 
42 | CN(C)c1ccc(C(=C2C=CC(=[N+](C)C)C=C2)c2ccc(N(C)C)cc2)cc1 |  | 2000 nM (active)

Assay: Cell Viability - LYMP2-018 (AID 985); note: nearly all actives have a fitted effect of over 50% in size;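 for activity change, negative = cytotoxicity: plate controls were DMSO only for no effect and tetraoctylammonium bromide at 92 µM for full effect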
Conditions: LYMP2-018 lymphoblastoid cells, viability (qHTS); series mostly up to 92.2 µM; activity change, negative = cytotoxicity: at the top concentration
Outline: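 2500 cells/well; 5 hr 37 C; cmpd 24 hr 37 C, complete medium; CellTiter-Glo 30 min RT; luminescence. Tetraoctylammonium bromide positive control. AC50 via Hill fit.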

Row | Structure (SMILES) | activity change, negative = cytotoxicity | Potency
43 | Cc1ncc([N+](=O)[O-])n1CCO | -3.59% | 
44 | NNC(=O)c1ccncc1 | 3.39% | 
45 | O=C(N[C@H](CO)[C@H](O)c1ccc([N+](=O)[O-])cc1)C(Cl)Cl | -8.78% | 
46 | Cc1noc(NS(=O)(=O)c2ccc(N)cc2)c1C | -0.394% | 
47 | NC(N)=NC(N)=NCCc1ccccc1 | -26.3% | 
48 | CC[C@H](C)C(=O)O[C@H]1C[C@@H](C)C=C2C=C[C@H](C)[C@H](CC[C@@H]3C[C@@H](O)CC(=O)O3)[C@H]21 | -28.8% | 
49 | Cc1ccnc2c1NC(=O)c1cccnc1N2C1CC1 | -8.69% | 
50 | O=C(O)c1cc(=O)[nH]c(=O)[nH]1 | -14.6% | 
51 | C[C@]12C=CC(=O)C=C1CC[C@@H]1[C@@H]2C(=O)C[C@@]2(C)[C@H]1CC[C@]2(O)C(=O)CO | -9.77% | 
52 | CCc1cc(C(N)=S)ccn1 | -14.5% | 
53 | Cc1nnc(NS(=O)(=O)c2ccc(N)cc2)s1 | -16.3% | 
54 | Cc1cc(NS(=O)(=O)c2ccc(N)cc2)no1 | -4.33% | 
55 | CC1=NN(c2ccccc2)C(=O)C1 | -9.27% | 
56 | CN(C)c1ccc(C(=C2C=CC(=[N+](C)C)C=C2)c2ccc(N(C)C)cc2)cc1 |  | 2000 nM (active)

Assay: Cell Viability - LYMP2-020 (AID 986);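 note: cells exposed to compound for 24 h at 37 °C; nearly all actives have a fitted effect of over 55% in size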;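 for activity change, negative = viability loss: plate controls were DMSO only for no effect and tetraoctylammonium bromide at 92 µM for full effect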
Conditions: series mostly up to 92.2 µM; activity change, negative = viability loss: at the top concentration
Outline: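 qHTS, 2500 cells/well; 5 hr then 24 hr compound exposure, 37 C; CellTiter-Glo luminescence after 30 min RT; ATP decrease taken as cytotoxicity; AC50 via Hill equation; tetraoctylammonium bromide positive control.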

Row | Structure (SMILES) | activity change, negative = viability loss | Potency
57 | Cc1ncc([N+](=O)[O-])n1CCO | -2.33% | 
58 | NNC(=O)c1ccncc1 | -10.4% | 
59 | O=C(N[C@H](CO)[C@H](O)c1ccc([N+](=O)[O-])cc1)C(Cl)Cl | -14.2% | 
60 | Cc1noc(NS(=O)(=O)c2ccc(N)cc2)c1C | -5.16% | 
61 | Cc1ccnc2c1NC(=O)c1cccnc1N2C1CC1 | -8% | 
62 | O=C(O)c1cc(=O)[nH]c(=O)[nH]1 | 0.566% | 
63 | C[C@]12C=CC(=O)C=C1CC[C@@H]1[C@@H]2C(=O)C[C@@]2(C)[C@H]1CC[C@]2(O)C(=O)CO | 4.74% | 
64 | CCc1cc(C(N)=S)ccn1 | -7.34% | 
65 | Cc1nnc(NS(=O)(=O)c2ccc(N)cc2)s1 | 0.0058% | 
66 | Cc1cc(NS(=O)(=O)c2ccc(N)cc2)no1 | 0.377% | 
67 | CC1=NN(c2ccccc2)C(=O)C1 | -13.1% | 
68 | CN(C)c1ccc(C(=C2C=CC(=[N+](C)C)C=C2)c2ccc(N(C)C)cc2)cc1 |  | 2000 nM (active)
